Calls of active or inactive are those of the source. Unless noted, no rule for the calls is given here.
Columns and labels:
[1] = test system: XIP peptide (Xip251-270) binding; experiment: XIP fragment 251-270 binding compounds – biochemical, small-molecule microarray, fluorescence 635/667 nm, 0.1 µg/mL protein, primary screen (AID 1182); conditions: fluorescent protein binding, 635 nm, higher = more signal, called active from +8 up or from −8 down
XIP peptide (Xip251-270) = experiment: compounds binding XIP fragment 251-270 – biochemical, small-molecule microarray, fluorescence 635/667 nm, 0.5 µg/mL protein, primary screen (AID 1183); conditions: fluorescence 635 nm, higher = more signal
[2] = blood-stage malaria parasite viability loss – strain 3D7, DAPI fluorescence, 100 nL, primary screen (AID 1184);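 also: parasites grown inside human red blood cells in medium with human serum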; conditions: P. falciparum 3D7 growth, 3 d, higher = more signal
[3] = molecular target: Homeobox protein Hox-A13 (Mus musculus) (UniProt Q62424); experiment: disruptors of Hoxa13 oligonucleotide interaction – biochemical, fluorescence polarization, labeled oligonucleotide, primary screen (AID 1185); conditions: Hoxa13:DNA binding, 15 min, higher = more signal, called active from +8 up or from −8 down
Sequence of Homeobox protein Hox-A13 (Mus musculus) (Q62424 whole entry, looked up): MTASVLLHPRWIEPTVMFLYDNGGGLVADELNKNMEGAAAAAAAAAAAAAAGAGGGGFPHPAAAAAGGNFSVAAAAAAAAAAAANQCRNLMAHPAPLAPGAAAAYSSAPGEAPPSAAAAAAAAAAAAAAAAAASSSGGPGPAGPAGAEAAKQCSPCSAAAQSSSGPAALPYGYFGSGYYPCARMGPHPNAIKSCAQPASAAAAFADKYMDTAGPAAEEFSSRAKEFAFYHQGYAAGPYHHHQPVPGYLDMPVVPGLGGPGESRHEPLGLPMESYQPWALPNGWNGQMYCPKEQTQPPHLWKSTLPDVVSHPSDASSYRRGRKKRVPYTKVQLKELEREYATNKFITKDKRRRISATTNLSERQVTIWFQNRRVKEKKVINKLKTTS

[4] = blockers of DNA damage checkpoint Chk1 activation – imaging, HeLa, hydroxyurea, phospho-Chk1 antibody, percent positive cells, primary screen (AID 1186); conditions: hydroxyurea-induced phospho-Chk1 immunofluorescence imaging, higher = more signal
[5] = blockers of DNA damage checkpoint Chk1 activation – imaging, HeLa, hydroxyurea, phospho-Chk1 nuclear intensity, primary screen (AID 1187); conditions: hydroxyurea-induced phospho-Chk1 immunofluorescence imaging, higher = more signal

Compound | composite z-score [1] | composite z-score (XIP peptide (Xip251-270)) | z-score [2] | z-score [3] | z-score [4] | z-score [5]
CC(C)(C)OC(=O)CC[C@@]1(C(=O)NCc2ccccc2)N=C(c2ccc(OCCCO)cc2)O[C@@H]1c1ccccc1N=[N+]=[N-] | -0.208 (inactive) | 0.759 | -2.1 | -1.44 (inactive) | -0.347 (inactive) | 0.14 (inactive)
CC1=C[C@@]2(CO)C(=O)[C@]3(CO3)[C@@H]1[C@H]1[C@]2(C)C=C(CO)C(=O)[C@]12CO2 | 0.188 (inactive) | 0.454 | -1.27 | -4.58 (inactive) | -0.441 (inactive) | -0.35 (inactive)
C=C(/C(=C/C[C@H](OC(=O)c1ccncc1)c1ccc(CO)o1)c1cc(C(=O)OC)ccc1OC)C(C)C | 0.0474 (inactive) | 0.554 | -0.114 | -5.26 (inactive) | -0.291 (inactive) | -0.218 (inactive)
COc1ccccc1CN1C(=O)c2ccccc2[C@@]2(Cc3ccccc3N(CC(F)(F)F)C2=O)[C@@H]1c1ccc(CO)cc1 | 0.182 (inactive) | 0.555 | -0.384 | -0.814 (inactive) | 0.149 (inactive) | 0.312 (inactive)
C=CCOC(=O)[C@H]1[C@@H]2C(=O)O[C@@H](c3ccccc3)[C@@H](c3ccccc3)N2[C@@H](c2ccc(OCCOC(=O)[C@@H]3C[C@@H]4C(=O)N[C@@H](CCCCN(C)C)C(=O)N4[C@@H]3c3ccc(O)cc3)cc2)[C@]12C(=O)Nc1ccccc12 | 2.41 (inactive) | 0.878 | 0.0953 | 4.03 (inactive) | -0.768 (inactive) | -0.475 (inactive)
CO[C@H]1O[C@H](CO)[C@@H](OC(=O)Nc2ccc3c(c2)OCO3)[C@H](OC(=O)c2cc3ccccc3[nH]2)[C@H]1OC(=O)c1cc2ccccc2[nH]1 | 0.472 (inactive) | 0.374 | -0.603 | -4.88 (inactive) | -0.308 (inactive) | -0.227 (inactive)
COCCCNC(=O)[C@]1(CCS(=O)(=O)c2ccccc2)N=C(c2ccc(OCCCO)cc2)O[C@@H]1c1ccccc1N=[N+]=[N-] | 1.26 (inactive) | 0.731 | -2.4 | -3.71 (inactive) | -0.198 (inactive) | -0.266 (inactive)
C[C@]1(C(=O)NC2CC2)c2ccccc2C(=O)N(Cc2ccccc2)[C@H]1c1ccc(CO)cc1 | -0.0942 (inactive) | -0.227 | -1.62 | -1.31 (inactive) | -0.483 (inactive) | -0.567 (inactive)
CC1CC/C=C\[C@H]2OC34C=CCN(C(C)C)C(=O)[C@H]3N(CCCCCCO)C(=O)[C@@H]4C2C(=O)O1 (stereo partly specified) | 0.565 (inactive) | 0.27 | -0.565 | -3.74 (inactive) | -0.108 (inactive) | 0.631 (inactive)
CN(C)CCCNC(=O)[C@@H]1c2ccccc2C(=O)N(Cc2ccccc2Cl)[C@H]1c1ccc(CO)cc1 | 0.596 (inactive) | 0.285 | -0.424 | -2.58 (inactive) | 0.0357 (inactive) | 0.0322 (inactive)
O=C(CS)NCCCCCNC(=O)[C@@H]1C[C@@H]2C(=O)N3CCC[C@H]3C(=O)N2[C@@H]1c1cccc(OCCO)c1 | 2.29 (inactive) | 0.839 | 1.05 | -3.61 (inactive) | 1.25 (inactive) | 0.575 (inactive)
CCCC[C@@H]1C[C@H]1[C@@H](NC(=O)c1ccccc1)c1ccc(C(F)(F)F)cc1 | 2.28 (inactive) | -1.51 | 0.011 | 0.0892 (inactive) | -0.27 (inactive) | -0.226 (inactive)
C=C(COC)C(=O)CC[C@@H](OC(=O)c1cccnc1)c1ccc(OCCO)cc1 | -0.344 (inactive) | 0.481 | 0.415 | -4.4 (inactive) | -0.0647 (inactive) | -0.573 (inactive)
CC(C)[Si](C#CCCCC#N)(O[C@H](c1ccccc1)c1cn([C@H](CO)Cc2ccccc2)nn1)C(C)C | 0.0339 (inactive) | 0.283 | 0.0921 | -0.999 (inactive) | -0.43 (inactive) | -1.05 (inactive)
COCCOC(=O)N1C(=O)[C@@]2(c3cc(C#CC4(O)CCCCCC4)ccc31)[C@H](c1ccc(O)cc1)N1[C@H](c3ccccc3)[C@H](c3ccccc3)OC(=O)[C@H]1[C@@H]2C(=O)NC[C@H](O)c1ccccc1 | 1.71 (inactive) | 0.681 | -0.0194 | -2.78 (inactive) | -0.145 (inactive) | -0.154 (inactive)
COCCCNC(=O)[C@@]1(Cc2ccccc2N=[N+]=[N-])N=C(c2ccc(OCCCO)cc2)O[C@H]1c1ccccc1 | 0.226 (inactive) | 0.818 | -2.49 | -5.46 (inactive) | 0.0251 (inactive) | 0.285 (inactive)
CCCCO[C@H]1C[C@H]2C(I)=C[C@@H]1C(=O)[C@]21CO1 | -0.178 (inactive) | 0.08 | 1.06 | -1.07 (inactive) | 0.187 (inactive) | -0.0533 (inactive)
COCCOC(=O)N1C(=O)[C@@]2(c3cc(C#CC4=CCCCC4)ccc31)[C@H](C(=O)N1CCCCCCC1)[C@H]1C(=O)O[C@H](c3ccccc3)[C@H](c3ccccc3)N1[C@@H]2c1ccc(O)cc1 | 0.179 (inactive) | 0.695 | -1.72 | 2.25 (inactive) | -0.525 (inactive) | -0.932 (inactive)
CCCCCCc1nc(C2CC2)cc2c1[Si](C(C)C)(C(C)C)O[C@H]2c1ccccc1 | 0.263 (inactive) | 0.421 | -0.358 | -1.54 (inactive) | -0.507 (inactive) | -0.465 (inactive)
CC(C)C[C@@H]1NC(=O)[C@@H]2C[C@H](C(=O)NCCCCN(C)C)[C@H](c3cccc(OCCO)c3)N2C1=O | 0.36 (inactive) | 0.755 | -0.192 | -3.41 (inactive) | -0.232 (inactive) | -0.455 (inactive)
COC(=O)C1=CC(CCCO)=CC(C2CC2)N(C)C=C1C(=O)OC (stereo unspecified) | 0.473 (inactive) | 0.16 | 0.493 | -6.16 (inactive) | -0.68 (inactive) | -1.04 (inactive)
COCCOC(=O)N1C(=O)[C@@]2(c3cc(C#CC4=CCCCC4)ccc31)[C@H](c1ccccc1OCCO)N1[C@H](c3ccccc3)[C@H](c3ccccc3)OC(=O)[C@H]1[C@@H]2C(=O)Nc1nc2ccccc2s1 | 0.469 (inactive) | 0.484 | -1.8 | 3.53 (inactive) | 0.325 (inactive) | 0.587 (inactive)
COc1ccc([Si](C)(C)[C@@H]2[C@@H](CC(=O)N(CCO)Cc3ccccc3)O[C@]3(C(=O)N(Cc4cccc(N5CCOC5=O)c4)c4ccccc43)[C@H]2C)cc1 | 1.18 (inactive) | 0.799 | -2.16 | -2.52 (inactive) | 0.437 (inactive) | -0.0407 (inactive)
C[C@@H]1ON(c2ccc(C(=O)OC(C)(C)C)cc2)[C@H](c2ccc(O)cc2)[C@H]1C(=O)N1C(=O)OC[C@H]1Cc1ccccc1 | 0.047 (inactive) | 0.599 | -0.393 | -3.64 (inactive) | -0.0209 (inactive) | -0.154 (inactive)
C=CCOC(=O)[C@H]1[C@@H]2C(=O)O[C@@H](c3ccccc3)[C@@H](c3ccccc3)N2[C@@H](c2ccc(OCCOC(=O)[C@@H]3C[C@@H]4C(=O)N[C@@H](CCCCNC(C)=O)C(=O)N4[C@@H]3c3ccc(O)cc3)cc2)[C@]12C(=O)Nc1ccc(I)cc12 | 0.875 (inactive) | 0.811 | -1.96 | -0.356 (inactive) | -0.235 (inactive) | 0.0348 (inactive)
CCOC(=O)C[C@H]1[C@H](OC(=O)Cc2ccc3c(c2)OCO3)[C@@H](NC(=O)Cc2ccc(OC)cc2)c2cc(OCCCO)ccc2N1C(=O)c1ccc2ccccc2n1 | -0.16 (inactive) | 0.0481 | -0.919 | -3.37 (inactive) | -0.996 (inactive) | -0.347 (inactive)
